The target in experiment [1] is T1, Serine/threonine-protein kinase D2 (Homo sapiens) (UniProt Q9BZL6).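 Also: mean value of PRKD2 inhibition, from the GSK PKIS screening panel.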
T1 sequence (whole entry): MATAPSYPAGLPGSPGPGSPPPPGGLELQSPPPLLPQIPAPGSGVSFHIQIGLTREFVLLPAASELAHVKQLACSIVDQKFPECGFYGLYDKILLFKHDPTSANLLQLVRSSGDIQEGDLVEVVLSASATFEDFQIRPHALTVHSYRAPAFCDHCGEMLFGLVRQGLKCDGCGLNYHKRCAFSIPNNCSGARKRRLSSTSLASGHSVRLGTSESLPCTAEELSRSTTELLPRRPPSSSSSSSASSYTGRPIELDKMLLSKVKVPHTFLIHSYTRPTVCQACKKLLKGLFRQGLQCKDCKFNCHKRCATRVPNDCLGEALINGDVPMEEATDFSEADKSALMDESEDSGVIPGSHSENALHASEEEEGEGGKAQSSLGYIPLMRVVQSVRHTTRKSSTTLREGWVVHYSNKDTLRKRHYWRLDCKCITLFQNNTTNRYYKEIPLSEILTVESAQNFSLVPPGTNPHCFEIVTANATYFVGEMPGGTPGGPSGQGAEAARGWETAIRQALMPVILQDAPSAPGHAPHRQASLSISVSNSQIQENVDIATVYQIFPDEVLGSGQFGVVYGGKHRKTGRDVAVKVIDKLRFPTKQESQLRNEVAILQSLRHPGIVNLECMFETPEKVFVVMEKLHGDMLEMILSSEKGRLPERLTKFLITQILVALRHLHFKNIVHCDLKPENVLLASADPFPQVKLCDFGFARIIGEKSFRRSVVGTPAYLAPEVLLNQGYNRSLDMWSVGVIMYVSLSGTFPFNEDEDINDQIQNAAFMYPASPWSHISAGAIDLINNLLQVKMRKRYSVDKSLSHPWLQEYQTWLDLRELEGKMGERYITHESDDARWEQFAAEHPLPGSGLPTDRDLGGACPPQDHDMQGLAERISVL
The conditions noted are these: at 1 µM.

Experiment [2] concerns the target T2, Serine/threonine-protein kinase D3 (Homo sapiens) (UniProt O94806).
T2 sequence (whole entry): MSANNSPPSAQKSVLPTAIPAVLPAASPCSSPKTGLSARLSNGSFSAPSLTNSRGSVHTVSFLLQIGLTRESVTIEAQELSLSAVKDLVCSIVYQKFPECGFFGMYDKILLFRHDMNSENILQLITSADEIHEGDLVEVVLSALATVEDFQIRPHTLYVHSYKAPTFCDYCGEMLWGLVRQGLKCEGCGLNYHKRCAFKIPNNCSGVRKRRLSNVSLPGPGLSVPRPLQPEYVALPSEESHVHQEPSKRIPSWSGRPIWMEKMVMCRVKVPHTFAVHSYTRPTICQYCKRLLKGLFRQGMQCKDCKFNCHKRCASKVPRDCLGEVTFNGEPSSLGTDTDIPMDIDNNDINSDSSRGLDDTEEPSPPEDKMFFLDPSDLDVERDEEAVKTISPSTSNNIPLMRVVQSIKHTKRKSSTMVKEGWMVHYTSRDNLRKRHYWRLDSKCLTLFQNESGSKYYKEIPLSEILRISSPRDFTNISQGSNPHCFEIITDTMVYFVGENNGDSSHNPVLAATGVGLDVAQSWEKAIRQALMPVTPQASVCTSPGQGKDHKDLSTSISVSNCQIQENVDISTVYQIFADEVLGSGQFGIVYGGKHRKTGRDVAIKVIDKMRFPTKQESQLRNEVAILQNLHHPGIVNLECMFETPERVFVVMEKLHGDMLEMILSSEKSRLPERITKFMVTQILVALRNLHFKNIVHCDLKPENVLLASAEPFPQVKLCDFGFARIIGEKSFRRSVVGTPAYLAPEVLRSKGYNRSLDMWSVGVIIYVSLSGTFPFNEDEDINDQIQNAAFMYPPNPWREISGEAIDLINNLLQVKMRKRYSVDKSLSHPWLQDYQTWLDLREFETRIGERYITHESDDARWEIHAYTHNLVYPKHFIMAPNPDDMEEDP
Particulars: at 0.1 µM.

In experiment [3] the target is T2, Serine/threonine-protein kinase D3 (Homo sapiens). Particulars: at 1 µM.
The target in experiment [4] is T3, cGMP-dependent protein kinase 1 (Homo sapiens) (UniProt Q13976).
T3 sequence (whole entry): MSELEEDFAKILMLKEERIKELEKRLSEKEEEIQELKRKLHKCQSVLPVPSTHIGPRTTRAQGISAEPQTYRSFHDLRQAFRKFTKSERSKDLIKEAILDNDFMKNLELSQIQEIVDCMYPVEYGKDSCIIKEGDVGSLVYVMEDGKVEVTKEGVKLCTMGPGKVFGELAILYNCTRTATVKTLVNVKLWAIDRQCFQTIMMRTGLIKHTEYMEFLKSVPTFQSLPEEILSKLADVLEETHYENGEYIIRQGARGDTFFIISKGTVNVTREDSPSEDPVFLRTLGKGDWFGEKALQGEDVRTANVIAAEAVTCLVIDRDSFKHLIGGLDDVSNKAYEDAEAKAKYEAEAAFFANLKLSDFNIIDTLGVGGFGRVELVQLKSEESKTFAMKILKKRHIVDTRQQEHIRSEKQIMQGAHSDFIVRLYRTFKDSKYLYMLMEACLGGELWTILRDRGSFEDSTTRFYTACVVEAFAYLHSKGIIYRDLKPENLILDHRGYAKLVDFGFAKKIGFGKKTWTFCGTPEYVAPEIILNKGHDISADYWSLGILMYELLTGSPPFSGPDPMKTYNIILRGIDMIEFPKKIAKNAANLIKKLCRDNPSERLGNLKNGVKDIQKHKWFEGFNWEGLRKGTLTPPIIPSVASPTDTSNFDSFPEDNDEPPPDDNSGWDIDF
The conditions noted are these: at 0.1 µM.

Experiment [5] addresses T3, cGMP-dependent protein kinase 1 (Homo sapiens). The conditions noted are these: at 1 µM.
In experiment [6] the target is T4, cGMP-dependent protein kinase 2 (Homo sapiens) (UniProt Q13237).
T4 sequence (whole entry): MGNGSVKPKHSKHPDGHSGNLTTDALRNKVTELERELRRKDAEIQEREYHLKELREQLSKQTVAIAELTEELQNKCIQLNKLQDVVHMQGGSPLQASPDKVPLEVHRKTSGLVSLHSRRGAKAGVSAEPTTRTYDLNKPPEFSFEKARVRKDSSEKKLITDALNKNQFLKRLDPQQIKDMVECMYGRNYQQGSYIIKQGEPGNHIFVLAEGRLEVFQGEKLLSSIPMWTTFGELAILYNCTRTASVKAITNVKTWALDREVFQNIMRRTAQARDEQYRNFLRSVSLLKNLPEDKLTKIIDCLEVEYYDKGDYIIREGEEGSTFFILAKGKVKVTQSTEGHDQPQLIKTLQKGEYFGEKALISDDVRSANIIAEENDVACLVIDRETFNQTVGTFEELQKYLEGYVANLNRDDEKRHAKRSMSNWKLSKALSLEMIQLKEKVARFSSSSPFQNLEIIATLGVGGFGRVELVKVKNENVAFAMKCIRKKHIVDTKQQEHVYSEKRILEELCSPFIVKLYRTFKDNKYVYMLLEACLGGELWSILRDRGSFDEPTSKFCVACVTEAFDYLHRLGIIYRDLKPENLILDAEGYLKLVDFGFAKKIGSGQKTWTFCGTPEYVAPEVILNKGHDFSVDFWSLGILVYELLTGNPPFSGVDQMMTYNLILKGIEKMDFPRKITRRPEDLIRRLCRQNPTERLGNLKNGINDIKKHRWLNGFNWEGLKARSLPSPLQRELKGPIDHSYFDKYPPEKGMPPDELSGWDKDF
The conditions noted are these: at 0.1 µM.

Experiment [7] concerns the target T4, cGMP-dependent protein kinase 2 (Homo sapiens). Particulars: at 1 µM.
The target of experiment [8] is T5, cAMP-dependent protein kinase catalytic subunit PRKX (Homo sapiens) (UniProt P51817).
T5 sequence (whole entry): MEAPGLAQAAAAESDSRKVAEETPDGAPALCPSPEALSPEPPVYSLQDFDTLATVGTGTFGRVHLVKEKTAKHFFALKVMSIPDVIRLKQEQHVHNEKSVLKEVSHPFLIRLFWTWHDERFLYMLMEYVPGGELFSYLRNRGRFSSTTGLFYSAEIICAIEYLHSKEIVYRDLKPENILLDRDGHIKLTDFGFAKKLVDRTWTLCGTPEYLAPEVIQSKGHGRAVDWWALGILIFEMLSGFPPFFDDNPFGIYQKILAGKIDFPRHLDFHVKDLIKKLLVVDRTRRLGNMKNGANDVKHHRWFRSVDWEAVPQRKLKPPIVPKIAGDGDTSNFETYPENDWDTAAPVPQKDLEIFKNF
Particulars: at 0.1 µM.

In experiment [9] the target is T5, cAMP-dependent protein kinase catalytic subunit PRKX (Homo sapiens). The conditions noted are these: at 1 µM.
The target of experiment [10] is Rho-associated protein kinase 1 (Homo sapiens) (UniProt Q13464). The conditions noted are these: at 0.1 µM.
For experiment [11] the target is unchanged. Particulars: at 1 µM.
Experiment [12] deals with Rho-associated protein kinase 2 (Homo sapiens) (UniProt O75116). The conditions noted are these: at 0.1 µM.
For experiment [13] the target is unchanged. The conditions noted are these: at 1 µM.
Experiment [14] has as its target Ribosomal protein S6 kinase alpha-1 (Homo sapiens) (UniProt Q15418). The conditions noted are these: at 0.1 µM.
Experiment [15] has the same target. The conditions noted are these: at 1 µM.
Experiment [16] has as its target Ribosomal protein S6 kinase alpha-3 (Homo sapiens) (UniProt P51812). Particulars: at 0.1 µM.
Experiment [17] shares this target. The conditions noted are these: at 1 µM.
Experiment [18] concerns the target Ribosomal protein S6 kinase alpha-2 (Homo sapiens) (UniProt Q15349). The conditions noted are these: at 0.1 µM.
For experiment [19] the target is unchanged. The conditions noted are these: at 1 µM.
Experiment [20] has as its target Ribosomal protein S6 kinase alpha-6 (Homo sapiens) (UniProt Q9UK32). Particulars: at 0.1 µM.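 Also: reported value is the mean inhibition of RSK4, from the GSK PKIS kinase inhibitor screen.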

Sequence of Ribosomal protein S6 kinase alpha-2 (Homo sapiens) (Q15349 whole entry): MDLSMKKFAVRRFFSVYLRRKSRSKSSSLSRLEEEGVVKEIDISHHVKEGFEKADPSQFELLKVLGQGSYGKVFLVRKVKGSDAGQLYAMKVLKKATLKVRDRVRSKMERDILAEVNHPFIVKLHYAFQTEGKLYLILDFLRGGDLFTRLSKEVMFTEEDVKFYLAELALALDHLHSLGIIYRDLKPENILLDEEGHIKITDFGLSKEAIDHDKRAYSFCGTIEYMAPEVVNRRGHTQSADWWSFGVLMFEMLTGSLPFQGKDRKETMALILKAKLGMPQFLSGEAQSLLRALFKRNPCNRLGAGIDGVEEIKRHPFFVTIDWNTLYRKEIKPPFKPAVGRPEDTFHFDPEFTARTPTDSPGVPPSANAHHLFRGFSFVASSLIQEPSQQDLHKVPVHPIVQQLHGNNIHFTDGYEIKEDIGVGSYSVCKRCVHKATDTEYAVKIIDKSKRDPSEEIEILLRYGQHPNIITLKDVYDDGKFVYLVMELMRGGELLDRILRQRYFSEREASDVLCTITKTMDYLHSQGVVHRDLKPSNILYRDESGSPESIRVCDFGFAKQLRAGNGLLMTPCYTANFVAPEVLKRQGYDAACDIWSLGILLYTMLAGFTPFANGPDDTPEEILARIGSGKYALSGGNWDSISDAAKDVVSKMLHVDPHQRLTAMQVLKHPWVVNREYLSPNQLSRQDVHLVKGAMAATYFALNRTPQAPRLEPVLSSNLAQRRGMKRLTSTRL
Sequence of Ribosomal protein S6 kinase alpha-3 (Homo sapiens) (P51812 whole entry): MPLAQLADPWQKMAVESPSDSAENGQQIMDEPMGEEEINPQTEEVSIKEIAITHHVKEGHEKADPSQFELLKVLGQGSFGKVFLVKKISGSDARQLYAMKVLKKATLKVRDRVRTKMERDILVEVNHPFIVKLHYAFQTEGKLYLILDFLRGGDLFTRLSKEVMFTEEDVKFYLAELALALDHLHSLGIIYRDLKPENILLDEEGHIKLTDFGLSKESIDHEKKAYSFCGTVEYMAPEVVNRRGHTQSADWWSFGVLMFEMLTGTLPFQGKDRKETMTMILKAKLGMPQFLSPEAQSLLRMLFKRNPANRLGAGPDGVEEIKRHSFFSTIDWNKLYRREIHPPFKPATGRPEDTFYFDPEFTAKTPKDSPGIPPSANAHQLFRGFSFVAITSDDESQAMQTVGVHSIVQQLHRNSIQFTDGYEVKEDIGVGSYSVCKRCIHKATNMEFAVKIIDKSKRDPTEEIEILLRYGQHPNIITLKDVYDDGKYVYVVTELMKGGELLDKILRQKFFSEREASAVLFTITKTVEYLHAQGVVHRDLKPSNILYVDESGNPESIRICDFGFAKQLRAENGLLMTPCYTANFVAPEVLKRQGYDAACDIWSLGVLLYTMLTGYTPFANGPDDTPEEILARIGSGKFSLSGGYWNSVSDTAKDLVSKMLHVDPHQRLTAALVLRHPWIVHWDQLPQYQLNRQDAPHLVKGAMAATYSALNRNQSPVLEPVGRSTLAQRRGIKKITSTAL
Sequence of Rho-associated protein kinase 2 (Homo sapiens) (O75116 whole entry, looked up): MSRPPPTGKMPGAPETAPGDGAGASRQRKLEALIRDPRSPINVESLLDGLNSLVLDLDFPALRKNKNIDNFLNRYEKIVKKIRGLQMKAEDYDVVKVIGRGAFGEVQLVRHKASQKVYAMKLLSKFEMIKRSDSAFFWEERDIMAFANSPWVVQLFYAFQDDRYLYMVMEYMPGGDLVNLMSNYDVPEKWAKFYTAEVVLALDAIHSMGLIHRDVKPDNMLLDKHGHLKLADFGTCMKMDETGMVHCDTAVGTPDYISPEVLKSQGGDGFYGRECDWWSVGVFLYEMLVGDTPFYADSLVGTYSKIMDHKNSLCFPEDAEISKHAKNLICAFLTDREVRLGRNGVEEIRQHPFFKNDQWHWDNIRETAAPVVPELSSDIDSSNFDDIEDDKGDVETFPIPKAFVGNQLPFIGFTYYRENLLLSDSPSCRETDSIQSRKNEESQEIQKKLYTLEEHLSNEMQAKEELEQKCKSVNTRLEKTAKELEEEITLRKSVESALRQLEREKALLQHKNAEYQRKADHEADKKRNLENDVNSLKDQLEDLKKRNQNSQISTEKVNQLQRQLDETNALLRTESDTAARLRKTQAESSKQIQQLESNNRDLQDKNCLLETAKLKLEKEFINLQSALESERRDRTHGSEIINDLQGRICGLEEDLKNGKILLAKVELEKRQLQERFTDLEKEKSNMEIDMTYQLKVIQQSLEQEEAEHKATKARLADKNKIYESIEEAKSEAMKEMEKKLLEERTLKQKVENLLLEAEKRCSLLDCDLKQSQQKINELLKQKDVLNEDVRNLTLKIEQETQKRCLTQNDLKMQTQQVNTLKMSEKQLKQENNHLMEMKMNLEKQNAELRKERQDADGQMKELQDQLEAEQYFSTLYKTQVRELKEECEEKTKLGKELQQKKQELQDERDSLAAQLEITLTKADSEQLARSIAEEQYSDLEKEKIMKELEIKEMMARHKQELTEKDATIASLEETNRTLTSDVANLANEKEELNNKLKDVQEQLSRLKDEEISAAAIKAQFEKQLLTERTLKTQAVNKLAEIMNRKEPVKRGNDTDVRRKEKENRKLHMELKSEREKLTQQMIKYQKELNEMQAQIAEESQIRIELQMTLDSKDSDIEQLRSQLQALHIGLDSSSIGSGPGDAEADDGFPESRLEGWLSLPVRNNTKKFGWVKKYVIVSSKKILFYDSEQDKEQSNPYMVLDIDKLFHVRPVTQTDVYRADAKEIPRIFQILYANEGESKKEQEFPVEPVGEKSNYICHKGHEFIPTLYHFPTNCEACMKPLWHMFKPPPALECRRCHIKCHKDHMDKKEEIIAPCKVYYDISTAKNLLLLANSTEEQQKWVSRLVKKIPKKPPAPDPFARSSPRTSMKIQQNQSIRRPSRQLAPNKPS
Sequence of Ribosomal protein S6 kinase alpha-1 (Homo sapiens) (Q15418 whole entry): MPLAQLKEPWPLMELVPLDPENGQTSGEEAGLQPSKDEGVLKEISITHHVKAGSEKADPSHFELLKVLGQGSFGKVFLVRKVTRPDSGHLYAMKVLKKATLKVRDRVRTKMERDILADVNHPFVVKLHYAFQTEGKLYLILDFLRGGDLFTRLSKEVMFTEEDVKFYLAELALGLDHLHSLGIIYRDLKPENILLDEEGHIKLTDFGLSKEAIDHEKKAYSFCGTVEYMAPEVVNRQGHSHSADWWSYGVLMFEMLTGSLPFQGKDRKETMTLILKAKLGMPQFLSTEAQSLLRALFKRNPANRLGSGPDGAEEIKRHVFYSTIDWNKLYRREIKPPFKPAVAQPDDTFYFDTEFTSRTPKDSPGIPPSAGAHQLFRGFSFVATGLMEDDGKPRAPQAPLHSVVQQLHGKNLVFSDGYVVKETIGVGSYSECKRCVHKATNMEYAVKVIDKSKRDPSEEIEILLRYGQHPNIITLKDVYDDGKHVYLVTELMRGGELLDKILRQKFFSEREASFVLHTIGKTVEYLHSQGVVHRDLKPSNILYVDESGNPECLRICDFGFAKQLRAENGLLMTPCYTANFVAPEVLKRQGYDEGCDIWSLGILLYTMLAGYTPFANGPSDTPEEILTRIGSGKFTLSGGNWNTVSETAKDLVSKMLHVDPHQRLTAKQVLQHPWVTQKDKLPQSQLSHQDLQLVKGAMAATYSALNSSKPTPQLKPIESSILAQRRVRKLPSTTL
Sequence of Rho-associated protein kinase 1 (Homo sapiens) (Q13464 2-1354 limits assumed): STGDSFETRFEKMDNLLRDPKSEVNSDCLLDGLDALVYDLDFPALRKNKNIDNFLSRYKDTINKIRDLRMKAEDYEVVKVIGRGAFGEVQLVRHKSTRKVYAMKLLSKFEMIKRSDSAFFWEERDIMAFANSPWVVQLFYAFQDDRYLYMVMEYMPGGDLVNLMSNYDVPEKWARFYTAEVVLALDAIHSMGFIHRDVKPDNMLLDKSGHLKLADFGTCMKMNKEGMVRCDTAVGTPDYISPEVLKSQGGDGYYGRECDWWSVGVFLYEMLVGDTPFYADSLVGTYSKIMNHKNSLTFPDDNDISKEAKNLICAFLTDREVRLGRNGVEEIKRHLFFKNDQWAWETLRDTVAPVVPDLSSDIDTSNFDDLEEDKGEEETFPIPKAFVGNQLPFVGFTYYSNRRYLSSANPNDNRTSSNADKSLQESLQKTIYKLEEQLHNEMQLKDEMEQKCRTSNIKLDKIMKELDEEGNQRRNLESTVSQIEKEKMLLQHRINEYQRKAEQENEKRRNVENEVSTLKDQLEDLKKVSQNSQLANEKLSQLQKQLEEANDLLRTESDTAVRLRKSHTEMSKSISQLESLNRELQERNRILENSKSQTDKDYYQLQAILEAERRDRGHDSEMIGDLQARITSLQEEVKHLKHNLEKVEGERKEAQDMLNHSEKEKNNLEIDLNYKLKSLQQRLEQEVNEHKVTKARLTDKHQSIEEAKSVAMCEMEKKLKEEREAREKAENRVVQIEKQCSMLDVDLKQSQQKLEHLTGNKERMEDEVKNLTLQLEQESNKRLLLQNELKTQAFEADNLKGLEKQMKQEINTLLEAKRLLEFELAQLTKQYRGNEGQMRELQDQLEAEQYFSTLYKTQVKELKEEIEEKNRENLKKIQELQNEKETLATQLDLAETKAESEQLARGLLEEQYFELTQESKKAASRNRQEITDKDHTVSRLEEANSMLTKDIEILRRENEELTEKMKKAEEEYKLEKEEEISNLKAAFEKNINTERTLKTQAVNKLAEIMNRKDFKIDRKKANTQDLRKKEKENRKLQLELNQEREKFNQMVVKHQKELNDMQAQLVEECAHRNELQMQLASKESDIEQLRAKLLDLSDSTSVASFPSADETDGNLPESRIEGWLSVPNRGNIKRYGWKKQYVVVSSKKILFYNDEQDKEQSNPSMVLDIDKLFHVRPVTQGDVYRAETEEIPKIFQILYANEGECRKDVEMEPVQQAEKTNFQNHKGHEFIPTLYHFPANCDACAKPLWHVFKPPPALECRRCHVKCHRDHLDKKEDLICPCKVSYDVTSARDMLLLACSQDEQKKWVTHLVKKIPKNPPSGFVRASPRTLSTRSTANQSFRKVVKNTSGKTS

In the case of `CCn1c(-c2nonc2N)nc2c(N3CCCC3)nccc21`, the inhibition was -0.31% in [1]; -0.29% in experiment [2]; 0.75% in [3]; 0.96% in experiment [4]; 3.63% in experiment [5]; 1.09% in experiment [6]. For the same molecule, the inhibition is 9.26% in experiment [7]; 0.17% in experiment [8]; 0.74% in experiment [9]; 3.22% in experiment [10]; 22.2% in experiment [11]; 3.86% in [12]. Besides, the inhibition in [13] was 30.6%; in experiment [14], 0.29%; in experiment [15], 7.82%; in [16], 0.44%; in [17], 4.5%; in experiment [18], -0.11%. For the same molecule, the figures for the inhibition in experiment [19] and in experiment [20] were 7.05% and -0.21%, respectively.
For `CCn1c(-c2nonc2N)nc2cncc(C(=O)N3CCNCC3)c21`, the inhibition in experiment [1] came to 4.19%; in experiment [2], 5.65%; in experiment [3] it was 4.94%; in experiment [4], 5.91%; in [5] it was 9.25%; in experiment [6], 6.28%. Besides, the inhibition in [7] was determined as 7.34%; in experiment [8] it was 3.9%; in experiment [9], 3.75%; in experiment [12], 3.45%; in experiment [13], 4.33%; in experiment [14] it was 1.84%. Moreover, the inhibition in experiment [15] was 3.1%; in experiment [16], 0.8%; in [17] it was -0.05%; in [18], 3.17%; in experiment [19] it was 3.01%; in experiment [20], 1.32%.
Turning to `Nc1nc(-c2ccc3c(c2)C(=Cc2cc(Br)c(O)c(Br)c2)C(=O)N3)cs1`, the inhibition in experiment [1] is -1.39%; in experiment [2], -1.58%; in [3] it was -1.34%; in experiment [4] it was 0.42%; in experiment [5], 1.43%; in [6], -0.63%. Moreover, the inhibition in [7] is 1.49%; in [8], -0.49%; in experiment [9], 0.42%; in [10], -0.08%; in experiment [11], -0.02%; in experiment [12], -0.52%. The inhibition in experiment [13] was 2.2%; in [14], -0.32%; in [15], 4.1%; in experiment [16], -0.26%; in experiment [17] it was 1.6%; in experiment [18] it was -0.77%. In addition, the inhibition in experiment [19] was 1.44%; in experiment [20] it was -0.07%.
Consider `CC1=C(C(=O)Nc2ccc3[nH]ncc3c2)C(c2ccc(F)cc2)NC(=O)N1` (stereo unspecified), for which the inhibition turned out to be 8.48% in [1]; 3.46% in experiment [2]; 7.95% in [3]; 4.58% in [4]; 20.1% in experiment [5]; 1.73% in [6]. Also, the inhibition in experiment [7] turned out to be 12.6%; in experiment [8], 12.7%; in experiment [9], 53.4%; in [12], 64.1%; in [13], 74.5%; in [14], 2.36%. The inhibition in [15] is 15.7%; in experiment [16], 2.28%; in [17], 11.2%; in [18] it was 2.36%; in experiment [19], 7.93%; in [20], 2.07%.

Source of the values: ChEMBL document CHEMBL1961873, “Compounds: GSK PKIS; Assays: Nanosyn kinase panel” (2012).
